The record followed here is PubChem BioAssay.

The subject of experiment [1] is Human papillomavirus type 1a protein E7 (residues 44-93). The experiment can be described thus: HPV1a E7 fragment binders on microarrays, primary screen, biochemical, small-molecule microarray, residues 44-93, 635 nm fluorescence (AID 1108).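 Note: E7 fragment applied at 1 µg/mL in TBST for 1 h at 4 C; score combines spot fluorescence with its signal to noise ratio.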 The note with it: small-molecule microarray binding, fluorescence 635 nm; higher = more signal.
A short description of experiment [2]: modulators of HCV replicon luciferase signal, primary screen, HCV replication inhibitor project, Huh7 cells, luciferase reporter (AID 1109).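 Note: huh7 hepatoma cells harbouring a luciferase neomycin HCV replicon reporter; luciferase luminescence as measure of HCV replicon replication; test concentration not given here.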 The note with it: 48 h, higher = more signal. On the technique in general: In antiviral work, replicon cells carry a viral genome segment that copies itself.
Experiment [3] deals with Left-right determination factor 2 (Homo sapiens) (UniProt O00292). As to the kind of experiment: LEFTY2 binders on small-molecule microarrays, primary screen, biochemical, small-molecule microarray, 635 nm fluorescence scan (AID 1110). The settings on record: LEFTY2 binding, higher = more signal.
Chain of Left-right determination factor 2 (Homo sapiens) (O00292 whole entry, looked up): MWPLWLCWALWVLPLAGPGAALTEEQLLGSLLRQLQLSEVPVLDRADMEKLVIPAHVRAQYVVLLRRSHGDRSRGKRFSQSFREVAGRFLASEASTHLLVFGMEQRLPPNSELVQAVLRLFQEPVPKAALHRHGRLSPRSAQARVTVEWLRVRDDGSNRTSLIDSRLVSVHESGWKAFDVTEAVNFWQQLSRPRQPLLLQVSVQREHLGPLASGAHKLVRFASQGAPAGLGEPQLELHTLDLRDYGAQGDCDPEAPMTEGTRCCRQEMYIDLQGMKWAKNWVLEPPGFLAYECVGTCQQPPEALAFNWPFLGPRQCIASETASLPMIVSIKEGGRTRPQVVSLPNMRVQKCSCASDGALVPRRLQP
In experiment [4] the target is Calmodulin-1 (Homo sapiens) (UniProt P0DP23). The experiment can be described thus: CALM1 binders on microarrays, EGTA buffer, profiling panel, biochemical, small-molecule microarray, Cy5-labelled CALM1 (AID 1111).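 Note: labelled calmodulin applied in Tris saline Tween buffer holding calcium plus EGTA and DTT.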 The note with it: Cy5-CALM1 binding fluorescence, higher = more signal.
The target is the same in experiment [5]. The experiment can be described thus: calcium-bound CALM1 binders on microarrays, profiling panel, artefact control for SMM control-protein annotation, biochemical, small-molecule microarray, Cy5-labelled CALM1, plus calcium (AID 1112).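 Note: score merges spot fluorescence with signal to noise from triplicate slides.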 The note with it: Cy5-CALM1 binding fluorescence, higher = more signal.
Experiment [6] is described as follows: small-molecule microarray binders of probe aWnt5a, primary screen, biochemical, biotinylated probe, 635/667 nm fluorescence (AID 1113).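 Note: score merges 667 nm fluorescence intensity with signal-to-noise per printed feature.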 The note with it: higher = more signal.
The nature of experiment [7]: small-molecule microarray binders of probe aShh, primary screen, biochemical, biotinylated probe, 635/667 nm fluorescence (AID 1114).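 Note: probe is biotin-labelled aShh protein from a stem cell growth factor screen; measures binding of labelled protein to compounds printed on the slide; score merges feature fluorescence at 667 nm with signal-to-noise.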 The settings on record: higher = more signal.
The nature of experiment [8]: small-molecule microarray binders of probe aNog, primary screen, biochemical, biotinylated probe, 635/667 nm fluorescence (AID 1115).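 Note: probe is biotinylated aNog protein used at 0.15 µg/mL for 1 h at 4 C; z-score combines 667 nm fluorescence of each spot with its signal to noise.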 The note with it: higher = more signal.
In experiment [9] the target is Torsin-1A-interacting protein 1 (Homo sapiens) (UniProt Q5JTV8). The experiment can be described thus: LAP1 binders from COS7 cell lysate, primary screen, small-molecule microarray, 635/667 nm fluorescence (AID 1116). The settings on record: COS7-hLAP1 lysate binding, 635 nm fluorescence, higher = more signal.
Chain of Torsin-1A-interacting protein 1 (Homo sapiens) (Q5JTV8 whole entry, looked up): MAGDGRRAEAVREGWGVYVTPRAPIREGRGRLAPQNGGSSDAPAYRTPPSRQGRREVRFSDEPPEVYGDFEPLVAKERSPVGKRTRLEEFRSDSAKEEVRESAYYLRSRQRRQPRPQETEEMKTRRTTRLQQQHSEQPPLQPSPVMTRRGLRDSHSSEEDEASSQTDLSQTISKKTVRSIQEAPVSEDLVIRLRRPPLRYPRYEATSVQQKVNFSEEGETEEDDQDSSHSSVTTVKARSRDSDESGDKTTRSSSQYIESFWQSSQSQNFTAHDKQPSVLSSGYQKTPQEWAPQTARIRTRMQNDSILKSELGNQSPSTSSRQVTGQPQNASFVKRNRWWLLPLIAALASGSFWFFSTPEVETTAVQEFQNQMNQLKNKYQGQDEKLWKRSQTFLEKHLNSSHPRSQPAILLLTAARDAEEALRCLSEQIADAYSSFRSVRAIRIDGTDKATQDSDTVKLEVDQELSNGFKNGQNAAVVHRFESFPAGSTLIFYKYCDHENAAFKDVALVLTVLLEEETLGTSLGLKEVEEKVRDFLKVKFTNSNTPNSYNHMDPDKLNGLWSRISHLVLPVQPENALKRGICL
Experiment [10] has as its target Alpha-bungarotoxin (Bungarus multicinctus) (UniProt P60615). The experiment can be described thus: alpha-bungarotoxin binders on microarray, profiling panel, artefact control for SMM control protein annotation, biochemical, small-molecule microarray, Alexa647 label, 635/667 nm fluorescence (AID 1117). The settings on record: alpha-BTX-A647 binding fluorescence, higher = more signal.

The next experiment has as its target Albumin (Bos taurus) (UniProt P02769). As to the kind of experiment: bovine serum albumin binders on microarray, profiling panel, artefact control for SMM control protein annotation, biochemical, small-molecule microarray, Alexa647 label, 635/667 nm fluorescence (AID 1118).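 Note: score merges 667 nm emission intensity and signal-to-noise per printed compound spot.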 The note with it: BSA-A647 binding, fluorescence 635 nm, higher = more signal.
The nature of experiment [11]: small-molecule microarray binders of probe aXIP, primary screen, biochemical, NeuroSMM set, 635/667 nm fluorescence (AID 1119).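 Note: probe is the protein aXip251-270 applied at 1 µg/mL to compound-printed slides; binding of probe to printed compounds measured as 667 nm fluorescence plus signal to noise.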 The settings on record: higher = more signal, called active from +8 up or from −8 down.
A short description of experiment [12]: small-molecule binders of probe aNOTCH3, primary screen, biochemical, small-molecule microarray, 635/667 nm fluorescence (AID 1120).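 Note: probe is a biotin-tagged antibody raised against NOTCH3 rather than NOTCH3 protein; score merges spot fluorescence near 667 nm with spot signal to noise.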 The note with it: higher = more signal.
Experiment [13] is described as follows: small-molecule binders of probe aNOTCH2, primary screen, biochemical, small-molecule microarray, 635/667 nm fluorescence (AID 1121).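 Note: score merges feature fluorescence read at 667 nm with its signal to noise.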 The note with it: higher = more signal.
Experiment [14] concerns the target Carbonic anhydrase 2 (Homo sapiens) (UniProt P00918). The experiment can be described thus: CAII small-molecule binders, profiling panel, biochemical, small-molecule microarray, Alexa647-labelled CAII (AID 1122). The settings on record: CAII-A647 binding fluorescence, higher = more signal.
The nature of experiment [15]: COS7 lysate on small-molecule microarray, probe aHis, 635 nm (AID 1123).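 Note: z-score combines 667nm fluorescence intensity with signal-to-noise per printed compound spot.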 The note with it: COS7 cell lysate, fluorescence, higher = more signal.
Experiment [16] can be described thus: compound binding in COS7 lysate, probe aLAP1, primary screen, cell lysate, small-molecule microarray (AID 1124).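 Note: lysate comes from COS7 cells expressing LAP1 and is applied at 0.3 µg/mL; score merges spot fluorescence near 667 nm with signal-to-noise over triplicate slides.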 The note with it: probe aLAP1, fluorescence, higher = more signal.
A further experiment has as its system Sam68 (KHDRBS1). As to the kind of experiment: Sam68 small-molecule binders, primary screen, biochemical, small-molecule microarray, 635 nm fluorescence (AID 1125).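 Note: score merges 667 nm channel intensity with signal to noise over triplicate slides.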 The settings on record: small-molecule microarray binding, higher = more signal.
Experiment [17] relates to Chordin-like protein 2 (CHRDL2). As to the kind of experiment: CHRDL2 small-molecule binders, primary screen, biochemical, small-molecule microarray, 635 nm fluorescence (AID 1126).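 Note: printed compound slides probed with Chrdl2 protein at 4 µg/mL for 1 h at 4 C; score merges 667 nm emission intensity with signal to noise over three replicate slides.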 The note with it: small-molecule microarray binding, fluorescence 635 nm; higher = more signal.
Experiment [18] deals with Concanavalin-A (Canavalia ensiformis) (UniProt P02866). The experiment can be described thus: ConA small-molecule binders, primary screen, artefact control for SMM control protein annotation, biochemical, small-molecule microarray, Alexa647 label, 635 nm (AID 1127).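 Note: z combines 667 nm emission intensity with signal-to-noise across three replicate slides.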 The settings on record: ConA-A647 binding fluorescence, higher = more signal.
Chain of Concanavalin-A (Canavalia ensiformis) (P02866 whole entry, looked up): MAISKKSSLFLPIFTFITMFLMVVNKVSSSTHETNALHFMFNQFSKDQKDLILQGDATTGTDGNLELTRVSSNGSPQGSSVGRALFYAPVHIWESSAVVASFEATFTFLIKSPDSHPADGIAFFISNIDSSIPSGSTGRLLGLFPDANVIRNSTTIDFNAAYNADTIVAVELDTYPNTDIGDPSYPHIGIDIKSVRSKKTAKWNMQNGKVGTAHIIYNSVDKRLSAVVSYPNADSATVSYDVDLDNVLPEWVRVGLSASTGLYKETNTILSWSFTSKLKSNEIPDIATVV

Active and inactive are the calls of the source.

Chain of Alpha-bungarotoxin (Bungarus multicinctus) (P60615 whole entry, looked up): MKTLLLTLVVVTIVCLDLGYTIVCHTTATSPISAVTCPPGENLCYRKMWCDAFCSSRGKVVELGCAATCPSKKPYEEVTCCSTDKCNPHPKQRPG
Chain of Albumin (Bos taurus) (P02769 whole entry, looked up): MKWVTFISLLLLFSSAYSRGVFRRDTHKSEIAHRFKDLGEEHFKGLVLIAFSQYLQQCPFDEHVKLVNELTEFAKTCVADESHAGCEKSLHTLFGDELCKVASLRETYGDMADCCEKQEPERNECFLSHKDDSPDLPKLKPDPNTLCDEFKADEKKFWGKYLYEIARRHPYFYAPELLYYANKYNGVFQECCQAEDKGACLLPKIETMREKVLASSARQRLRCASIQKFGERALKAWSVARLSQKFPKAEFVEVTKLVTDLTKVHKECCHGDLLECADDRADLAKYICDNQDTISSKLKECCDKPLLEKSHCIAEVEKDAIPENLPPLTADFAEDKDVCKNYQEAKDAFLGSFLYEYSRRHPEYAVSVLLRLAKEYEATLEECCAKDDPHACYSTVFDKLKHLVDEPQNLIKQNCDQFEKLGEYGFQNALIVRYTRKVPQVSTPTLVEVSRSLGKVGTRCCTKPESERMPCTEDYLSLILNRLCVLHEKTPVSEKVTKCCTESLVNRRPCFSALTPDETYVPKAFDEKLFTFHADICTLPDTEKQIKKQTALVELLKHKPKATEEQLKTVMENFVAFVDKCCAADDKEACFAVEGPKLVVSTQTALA

For the molecule `O=C1C2C=CC(C(O)C=Cc3ccc([N+](=O)[O-])cc3)N(n3cnnc3)C2C(=O)N1Cc1ccccc1` (stereo not given), the composite z-score is 1.34 in experiment [1]; -0.368 in experiment [3]; 0.596 in experiment [4]; -0.143 in experiment [5]; 0.0633 in [6]; -0.0035 in experiment [7]. Also, the composite z-score in [8] was 0.977; in experiment [9] it was 0.832; in [10], 1.39; in the experiment with Albumin (Bos taurus) it was 0.235; in experiment [12], 0.177; in experiment [13], 0.02. The composite z-score in experiment [14] came out at 0.66; in [15], 1.38; in experiment [16], 1.04; with Sam68 (KHDRBS1) it was 1.19; in [17], 0.682; in experiment [18], 0.876. The molecule further came in with a z-score in [2] of -0.93. The composite Z-score in experiment [11] was 0.263 (inactive).

With `C=CCN1C(=O)[C@]2(Cc3ccccc3)N=C(c3ccc(OCCCO)cc3)O[C@@H]2c2ccccc21`, the composite z-score was 1.45 in experiment [1]; 0.993 in experiment [3]; 0.893 in experiment [4]; -0.672 in experiment [5]; -0.0519 in experiment [6]; 0.531 in [7]. Moreover, the composite z-score in [8] is -0.802; in experiment [9] it was 0.251; in experiment [10], 1.04; in the experiment with Albumin (Bos taurus), -0.591; in experiment [12] it was 0.143; in experiment [13], -0.0029. Further, the composite z-score in experiment [14] is 0.414; in [15], 2.79; in experiment [16], -0.0869; in the experiment with Sam68 (KHDRBS1), 1.3; in [17], 0.997; in experiment [18] it was 0.911. For the same molecule, in experiment [2], the z-score was -1.84. In addition, the composite Z-score in [11] was -0.452 (inactive).

`CC(C)=CCCC(C)=CC(O)C1C=CC2C(=O)N(c3ccccc3)C(=O)C2N1Nc1ccc(C(C)C)cc1` (stereo not given): the composite z-score in [1] was 1.45; in experiment [3], -0.0675; in experiment [4], 0.943; in experiment [5], 0.415; in experiment [6], 0.163; in [7] it was 0.0839. Further, the composite z-score stood at 1.6 in [8]; 0.203 in experiment [9]; 0.925 in experiment [10]; 0.792 with Albumin (Bos taurus); 0.282 in experiment [12]; 0.0683 in [13]. The composite z-score in experiment [14] is 0.465; in experiment [15] it was 2.32; in [16], -0.519; in the experiment on Sam68 (KHDRBS1), 1.23; in experiment [17], -1.01; in experiment [18], 1.09. The molecule further showed a z-score in [2] of -0.0821. For the same molecule, the composite Z-score in experiment [11] was 0.415 (inactive).

On to `COCCCNC(=O)[C@@]1(Cc2ccccc2CN=[N+]=[N-])N=C(c2ccc(OCCCO)cc2)O[C@H]1c1ccccc1CN=[N+]=[N-]`, for which the composite z-score in [1] is 1.37; in experiment [3], -0.443; in [4], 1.36; in experiment [5], 0.875; in experiment [6], 0.173; in [7] it was 0.311. For the same molecule, the composite z-score in experiment [8] was -0.69; in [9] it was 0.852; in experiment [10], 1.84; with Albumin (Bos taurus) it was 1.02; in experiment [12], 0.459; in experiment [13], -0.0438. In addition, the composite z-score in experiment [14] was 0.594; in [15] it was 2.58; in experiment [16], 0.574; with Sam68 (KHDRBS1) it was 1.29; in [17], -1.13; in experiment [18], 0.972. The molecule further had a z-score in experiment [2] of -3.39. Besides, in experiment [11], the composite Z-score is 0.585 (inactive).

Consider `COc1cc2c(cc1O)C(c1cccs1)N(Cc1ccc([N+](=O)[O-])o1)CC2` (stereo not given), for which the composite z-score is 0.665 in experiment [1]; -0.333 in experiment [3]; 1.5 in experiment [4]; 0.33 in experiment [5]; -0.0303 in experiment [6]; 0.155 in experiment [7]. Further, the composite z-score is 1.19 in experiment [8]; -0.194 in [9]; 0.766 in [10]; 0.878 in the experiment with Albumin (Bos taurus); 0.029 in experiment [12]; 0.12 in experiment [13]. The composite z-score in experiment [14] is 0.876; in experiment [15], 1.35; in [16], 1.08; in the experiment with Sam68 (KHDRBS1), 0.0376; in experiment [17] it was -0.57; in experiment [18], 0.364. In addition, in [2], the z-score was -0.213. In addition, in experiment [11], the composite Z-score is 3.03 (inactive).

Take `CCOC(=O)C1=C[C@@H](C(C)C)N(S(=O)(=O)c2ccc(C)cc2)[C@H]1c1ccccc1F`: the composite z-score in [1] is 1.34; in [3], 0.605; in [4], 1.74; in experiment [5], 0.0462; in experiment [6] it was -0.001; in experiment [7] it was 0.116. Besides, the composite z-score is 0.541 in experiment [8]; 1.08 in experiment [9]; 1.39 in experiment [10]; 0.81 with Albumin (Bos taurus); 0.0576 in experiment [12]; -0.0877 in experiment [13]. The composite z-score in experiment [14] is 0.62; in experiment [15], 1.66; in experiment [16], -0.144; in the experiment with Sam68 (KHDRBS1), 1.31; in experiment [17], -0.333; in [18], 1.17. Moreover, the z-score in experiment [2] is -2.04. Besides, the composite Z-score in experiment [11] is 0.594 (inactive).
